Measured values taken from PubChem BioAssay AID1159580 (chemical genetic matrix, 2015).
Among all 5,500 compounds or so, about 2,000 (36%) were called active. Not shown: some 18% with an inconclusive outcome. Cut-off read from the data, not from the text of the source: active = normalized growth mostly below about 0.91 (no sharp cut-off); inconclusive = no clear call, values can overlap the other calls; inactive = mostly above about 0.92. The list shows a part of the results.

Experiment: chemical genetic growth profiling, strain panel (AID 1159580);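 note: tested at 20 µM; growth read once vehicle control cultures reached saturation at 30 °C; 1 = growth at the plate median or of vehicle wells; lower values mean less growth of the strain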
Settings: S. cerevisiae deletion strains, growth OD

Measured: normalized growth

Oc1ccccc1O
inactive: locus YAL013W, strain DEP1, hits give low values 0.966 | locus YAL040C, strain CLN3, hits give low values 0.983 | locus YCL061C, strain MRC1 (second series), hits give low values 0.971 | locus YER002W, strain NOP16, hits give low values 1 | locus YGR229C, strain SMI1, hits give low values 0.904 | locus YNL153C, strain GIM3, hits give low values 1.03 | locus YNL175C, strain NOP13, hits give low values 1.02 | locus YNL197C, strain WHI3, hits give low values 1.02 | locus YNL224C, strain SQS1, hits give low values 0.999 | locus YOR083W, strain WHI5 (second series), hits give low values 1.03
